{"source": "PubChem BioAssay (Tox21)", "note": "“And” between values parts separate entries of the source, which are not always exact repeats. Equal entries are not always repeated. Inconclusive results are not listed. Entries that show only a call come without a potency. A structure can be active in one record and inactive in another. The source made the active and inactive calls. Calls follow the shape of the dose curve; as a rule, active = well fitted cell-killing curve with a large enough effect in the repeat runs; inconclusive = weak or mixed curves, or effect the other way; inactive = no such curve, though single readings can be large or run the other way. Potency is read from the fitted curve at half-maximal effect.", "data": [{"assay": "qHTS assay to identify small molecule antagonists of the vitamin D receptor (VDR) signaling pathway - cell viability counter screen (AID 743225); also: nearly all actives have a fitted effect of over 50% in size", "details": "VDR-bla HEK293T viability, CellTiter-Glo luminescence, 16 h; series mostly up to 61 µM; viability change, negative = cytotoxic: at the top concentration", "source_text": "U.S. Tox21 Program National Center for Advancing Translational Sciences [NCATS] NIH Chemical Genomics Center [NCGC] U.S. Environmental Protection Agency [EPA] National Institutes of Environmental Health Sciences [NIEHS] National Toxicology Program [NTP] U.S. Food and Drug Administration [FDA] Tox21 Assay Overview: The vitamin D receptor (VDR), a member of nuclear hormone receptor superfamily, plays a critical role in calcium homeostasis and bone metabolism. It is also involved in cell differentiation and growth, and thrombogenicity. To identify the compounds that inhibit VDR signaling, the VDR-UAS-bla HEK 293T cell line (Invitrogen, Carlsbad, CA, USA) containing a beta-lactamase reporter gene under the control of an upstream activator sequence (UAS) was used to screen the Tox21 10K compound library. The cytotoxicity of the Tox21 compound library against the VDR-bla cell line was tested in parallel by measuring the cell viability using CellTiter-Glo assay (Promega, Madison, WI) in the same wells.\nTox21 Assay Protocol Summary: VDR-bla cells were dispensed at 2,000 cells/5 uL of assay medium per well into black wall/clear-bottom 1536-well plates using a Multidrop Combi (Thermo Fisher Scientific, Waltham, MA) dispenser. After the assay plates were incubated at a 37C and 5% CO2 for 4 h, 23 nL of compounds dissolved in DMSO, positive controls or DMSO only was transferred to the assay plate by a Pintool station (Kalypsys, San Diego, CA), followed by addition of 1 uL of 1-alpha, 25-Dihydroxy Vitamin D3 (3 nM, final concentration in the wells) using a Bioraptr Flying Reagent Dispenser (FRD) workstation (Beckman Coulter, Indianapolis, IN). The plates were incubated at 37C and 5% CO2 for 16 h, and then 1 uL of LiveBLAzerTM B/G FRET substrate was added using a Bioraptr FRD. The plates were incubated at room temperature for 2 h and fluorescence intensity was measured by an Envision plate reader (PerkinElmer, Shelton, CT). For cell viability readout that measures cytotoxicity, 3 ul/well of CellTiter-Glo reagent was added into the assay plates using a Bioraptr FRD. After 30 min incubation at room temperature, the luminescence intensity in the plates was measured using a ViewLux plate reader (PerkinElmer).", "values": [{"smiles": "CC1=CCC(C(C)(C)O)CC1", "note": "(stereo not given)", "Potency": "inactive"}, {"smiles": "S=C(NC1CCCCC1)NC1CCCCC1", "Potency": "inactive"}, {"smiles": "O=C(Nc1ccc(Cl)cc1)Nc1ccc(Cl)c(Cl)c1", "viability change, negative = cytotoxic": "-9.7% (inactive)"}, {"smiles": "CC1=CC2C3CC(C=C3C)C2C1", "note": "(stereo not given)", "Potency": "inactive"}, {"smiles": "CCCc1c(OCCCCc2nn[nH]n2)ccc(C(C)=O)c1O", "viability change, negative = cytotoxic": "-11.6% (inactive)"}, {"smiles": "Cc1ccc2c(n1)Oc1ccc(C(C)C(=O)OCC(=O)N(C)C)cc1C2", "note": "(stereo not given)", "Potency": "inactive"}, {"smiles": "O=C(OCc1ccccc1)c1ccccc1O", "viability change, negative = cytotoxic": "-0.393% (inactive)"}, {"smiles": "O=C(/C=C/C=C/c1ccc2c(c1)OCO2)N1CCCCC1", "Potency": "inactive"}, {"smiles": "O=C(COc1ccc(Cl)cc1)N1CCN(Cc2ccc3c(c2)OCO3)CC1", "Potency": "inactive"}, {"smiles": "COC(C)COC(C)COC(C)CO", "note": "(stereo not given)", "Potency": "inactive"}, {"smiles": "O=C(/C=C/c1ccccc1)OCc1ccccc1", "Potency": "inactive"}, {"smiles": "CC(=O)C1(C)CC2=C(CCCC2(C)C)CC1C", "note": "(stereo not given)", "Potency": "inactive"}, {"smiles": "CCCC(=O)O", "Potency": "inactive"}, {"smiles": "CCCCC(CC)COP(=O)(OCC(CC)CCCC)OCC(CC)CCCC", "note": "(stereo not given)", "Potency": "inactive"}, {"smiles": "Cn1cnc([N+](=O)[O-])c1Sc1ncnc2nc[nH]c12", "viability change, negative = cytotoxic": "-24.1% (inactive)"}, {"smiles": "NC=O", "Potency": "inactive"}, {"smiles": "COc1ccccc1/C=C/C=O", "Potency": "inactive"}, {"smiles": "OCCO", "Potency": "inactive"}, {"smiles": "COc1ccc(C(=O)CC(=O)c2ccc(C(C)(C)C)cc2)cc1", "Potency": "inactive"}, {"smiles": "C=C(C)C(=O)OCCOC(=O)C(=C)C", "Potency": "inactive"}, {"smiles": "Cc1cccc(N(C)C(=S)Oc2ccc3ccccc3c2)c1", "Potency": "15.5 µM (active) and inactive"}, {"smiles": "CCCCNS(=O)(=O)c1ccccc1", "Potency": "inactive"}, {"smiles": "CC(C)CC(C)(O)C#CC(C)(O)CC(C)C", "note": "(stereo not given)", "Potency": "inactive"}, {"smiles": "CN(C)CCC=C1c2ccccc2CCc2ccccc21", "Potency": "21.9 µM (active) and 49 µM (active) and inactive"}, {"smiles": "CC(C)Oc1ccc2c(=O)c(-c3ccccc3)coc2c1", "Potency": "inactive"}, {"smiles": "c1ccc2sc(SSN3CCOCC3)nc2c1", "Potency": "inactive"}, {"smiles": "CN(C)c1nc(N(C)C)nc(N(C)C)n1", "Potency": "inactive"}, {"smiles": "c1cc(N(CC2CO2)CC2CO2)ccc1OCC1CO1", "note": "(stereo not given)", "Potency": "inactive"}, {"smiles": "C#C[C@]1(O)CC[C@H]2[C@@H]3CCc4cc(OC)ccc4[C@H]3CC[C@@]21C", "viability change, negative = cytotoxic": "-18% (inactive)"}, {"smiles": "O=S(=O)(O)c1ccc(O)cc1", "Potency": "inactive"}, {"smiles": "CCC(C)CO", "note": "(stereo not given)", "Potency": "inactive"}, {"smiles": "O=C(c1ccccc1)c1ccccc1O", "Potency": "inactive"}, {"smiles": "O=P(O)(O)O", "Potency": "inactive and 5.49 µM (active)"}, {"smiles": "COC(=O)Nc1nc2ccc(S(=O)c3ccccc3)cc2[nH]1", "note": "(stereo not given)", "viability change, negative = cytotoxic": "2.22% (inactive)"}, {"smiles": "O=C(O)c1ccccc1Nc1cccc(C(F)(F)F)c1", "viability change, negative = cytotoxic": "-7.01% (inactive)"}, {"smiles": "O=C(c1ccccc1)c1ccc(O)cc1O", "Potency": "inactive"}, {"smiles": "Nc1ncn([C@@H]2O[C@H](CO)[C@@H](O)[C@H]2O)c(=O)n1", "viability change, negative = cytotoxic": "-14.4% (inactive)"}, {"smiles": "c1ccc2c(c1)Oc1ccccc1S2", "Potency": "inactive"}, {"smiles": "Cc1cccc(C(=O)O)c1", "Potency": "inactive"}, {"smiles": "Nc1ccc(Cl)cc1Cl", "Potency": "inactive"}]}]}
